CYP2C19 act: human CYP2C19 activators, primary screen, biochemical, luminescence | Cytochrome P450 2C19 (Homo sapiens), P33261 | recombinant CYP2C19, luciferin-H EGE luminescence; hits give high values; 0 = fully inhibited enzyme, 1 = untreated enzyme | activation factor at 5 µM | 96,000 tested, under 10 active | AID 1025, 2008;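 active = activation factor of at least 2 at 5 µM in the primary screen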;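 also: 0 = wells with 2.5 mM tranylcypromine and 1 = vehicle-only wells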
CYP2C19 inhib: blockers of cytochrome P450 2C19 activity – biochemical, luminescence, ADME assay, primary screen | P33261 | inhibition, % at 5 µM | AID 778, 2007 | 96,000 tested, 21% active | CYP2C19 Supersomes, luciferin-H EGE luminescence, 30 min;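 active = CYP2C19 inhibition above a set limit at 5 µM in the primary screen, cut at about 50% in these data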;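 also: plate controls were negative control wells for no effect and 2.5 mM tranylcypromine positive control for full effect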
CYP2C9 inh: blockers of cytochrome P450 2C9 activity – biochemical, luminescence, ADME assay, primary screen. P11712. CYP2C9 Supersomes, luciferin-H conversion. inhibition, % at 5 µM. 96,000 tested, 20% active;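 active = blocking of liver enzyme CYP2C9 beyond about 50% at 5 µM, limit read from the data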
CYP2C9 activ: human CYP2C9 activators, primary screen, biochemical, luminescence; recombinant CYP2C9, luciferin-H conversion; hits give high values; factor 1 = untreated enzyme, 0 = blocked; AID 1024, 2008; 96,000 tested, 1.4% active; Cytochrome P450 2C9 (Homo sapiens), P11712; activation factor at 5 µM;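 active = activation factor of 2 or more for CYP2C9 at a 5 µM dose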;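 also: 0 = sulfaphenazole-blocked wells and 1 = vehicle-only wells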
sEH act: soluble epoxide hydrolase activators, primary screen, biochemical, human sEH; Bifunctional epoxide hydrolase 2 (Homo sapiens), P34913; purified human sEH enzymatic activity, activator screen; activation, % at 2 µM; 91,000 tested, 0.04% active; AID 717, 2007; in the data active = activation above about 37%
Target sequence (P34913 whole entry, looked up): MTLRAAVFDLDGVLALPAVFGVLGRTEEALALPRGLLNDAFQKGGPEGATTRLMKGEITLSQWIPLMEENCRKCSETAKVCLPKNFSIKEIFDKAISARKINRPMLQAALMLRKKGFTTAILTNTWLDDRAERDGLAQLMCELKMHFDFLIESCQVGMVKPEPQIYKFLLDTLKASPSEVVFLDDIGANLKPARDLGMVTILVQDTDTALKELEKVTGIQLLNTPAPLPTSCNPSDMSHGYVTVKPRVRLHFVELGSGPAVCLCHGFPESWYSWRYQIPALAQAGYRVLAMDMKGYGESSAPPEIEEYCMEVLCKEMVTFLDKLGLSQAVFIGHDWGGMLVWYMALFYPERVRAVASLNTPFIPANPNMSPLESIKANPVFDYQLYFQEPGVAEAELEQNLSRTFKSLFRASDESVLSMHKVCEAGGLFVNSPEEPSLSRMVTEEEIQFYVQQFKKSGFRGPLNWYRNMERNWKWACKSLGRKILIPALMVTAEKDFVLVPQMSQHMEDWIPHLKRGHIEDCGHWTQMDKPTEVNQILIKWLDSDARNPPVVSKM
sEH inh: soluble epoxide hydrolase inhibitors, primary screen, biochemical, human sEH; Bifunctional epoxide hydrolase 2 (Homo sapiens), P34913; recombinant human sEH enzymatic activity assay; inhibition, % at 2 µM; 91,000 tested, 0.34% active; AID 707, 2007; in the data active = inhibition above about 80%
* = called active by the depositor; · = no result given. An excerpt weighted towards active compounds, which were near 27% of everything screened.

SMILES	CYP2C19 act	CYP2C19 inhib	CYP2C9 inh	CYP2C9 activ	sEH act	sEH inh
Cc1cc(N2CCN(S(=O)(=O)c3ccc4c(c3)OCCO4)CC2)n2ncnc2n1	0.8	16.5	3.1	1	8.0	-6.4
CCCCNc1ncnc2c1cnn2-c1ccc(Cl)cc1	0.7	28.4	70.4*	0.3	·	·
CC(C)(C)NC(=O)CSc1nc2ccc(NC(=O)CSc3nnnn3Cc3ccccc3)cc2s1	0.5	52.4*	48.8	0.5	-77.5	77.8
O=C(c1ccc2c(c1)OCO2)N1CCN(c2ccccc2F)CC1	0.2	82.7*	53.2*	0.5	-4.8	8.3
Cc1sc(N/N=C/C=C/c2ccccc2)nc1-c1ccccc1	0.9	8.0	-29.8	1.3	6.9	-5.0
CCN(CC)c1nc(N2CCOCC2)c(C#N)c2c1CN(C)CC2	0.8	21.3	55.6*	0.4	1.9	-2.1
COC(=O)c1cccc(S(=O)(=O)N(Cc2ccco2)Cc2cc3ccc(OC)cc3[nH]c2=O)c1	0.8	19.4	51.5*	0.5	7.3	-3.1
COc1ccc(C)cc1-n1nnnc1SCc1csc(C)n1	0	99.0*	73.4*	0.3	6.3	-5.6
Cc1occc1C(=O)Nc1sc2c(c1C(N)=O)CCC(C(C)(C)C)C2 (stereo not drawn)	0.9	7.1	58.5*	0.4	27.0	-23.1
Cc1ccc(S(=O)(=O)NCC(=O)N2CCC(C)CC2)cc1	0.3	72.2*	-3.1	1	12.7	-10.2
Cn1ncc(C#N)c1NC(=O)C1CC(c2c(F)cccc2Cl)=NO1 (stereo not drawn)	0.2	76.8*	71.7*	0.3	8.2	-9.8
O=C(CCCN1C(=O)c2ccccc2C1=O)N1CCN(c2ccccn2)CC1	0.9	7.2	37.0	0.6	10.3	-6.8
COC(=O)c1cccc(N2C(=O)C(Cl)=C(N3CCOCC3)C2=O)c1	0.4	61.0*	49.1	0.5	7.3	-5.7
O=C(CN(c1ccc2c(c1)OCCO2)S(=O)(=O)c1ccccc1)NCc1ccco1	0.3	70.7*	61.5*	0.4	-8.2	5.9
Cn1c(=O)n(C)c2cc(S(=O)(=O)NCCO)ccc21	1.2	-20.7	-43.4	1.4	-6.8	5.2
CCN1CC=C2C(C#N)=C(N)C(C#N)(C#N)[C@H](c3cccc(OC)c3OC)[C@H]2C1	0.6	44.5	13.8	0.9	2.3	1.3
Cc1ccc(NC(=O)c2cc(N3C(=O)C4CC=CCC4C3=O)ccc2N2CCOCC2)cc1Cl (stereo not drawn)	1	2.2	6.6	0.9	-3.5	3.2
Cn1c(SCC(=O)c2ccc3c(c2)OCO3)nnc1C1COc2ccccc2O1 (stereo not drawn)	1.1	-7.5	44.4	0.6	-10.9	11.6
O=C(NCC1CCCO1)C1CCC(N2C(=O)c3ccccc3C2=O)CC1 (stereo not drawn)	0.4	55.8*	72.2*	0.3	-4.0	3.5
Cc1ccc(S(=O)(=O)N/N=C2/CC(c3ccccc3)Oc3ccccc32)cc1[N+](=O)[O-] (stereo not drawn)	0.3	67.3*	99.0*	0	-10.5	12.6
N#CC1=C(N)N(c2ccc(Oc3ccccc3)cc2)C(=O)C1	0.5	45.8	52.3*	0.5	10.0	-11.1
Cc1ccc(NC(=O)c2ccccc2N(C)S(C)(=O)=O)cc1C	0.5	50.3*	-4.7	1	5.1	-5.6
COc1cc2c(cc1OC)CN(Cc1cc(=O)n3cc(C)ccc3n1)CC2	1	4.9	28.4	0.7	·	·
C=C(C)C1CC=C(C)/C(=N/NC(=O)CNc2ccc(OCC)cc2)C1 (stereo not drawn)	1	2.9	5.3	0.9	-17.0	17.6
O=C(CCn1cccc1)NCc1ccc2c(c1)OCO2	0.7	26.3	0.0	1	16.4	-17.9
CCCCC(=O)N(c1ccc(OCC)cc1)C1C=CS(=O)(=O)C1 (stereo not drawn)	0.6	35.8	19.4	0.8	·	·
CC1Cc2ccccc2N1C(=O)CSc1nnc(CNc2ccccc2)o1 (stereo not drawn)	1	-0.4	-3.2	1	4.0	-4.4
Fc1cccc(NC(=S)Nc2ccc(Br)cc2)c1	0.2	81.7*	57.6*	0.4	-4.7	2.8
C=CCn1c(CC(=O)OC)csc1=Nc1ccc(C(C)=O)cc1	0.2	78.0*	43.1	0.6	-9.7	10.1
COC(=O)COc1ccc(S(=O)(=O)NCc2cccnc2)cc1	0.6	35.3	14.6	0.9	-6.6	6.9
